Results taken from PubChem BioAssay (EPA / NIEHS).
Calls of active or inactive are those of the source. How the source made its calls: active means hit-call score of the fitted dose curve at least 0.9, where 1 is the maximum; inactive means score below 0.9.

Experiments:
Conditions in all cases: mRNA level, 48 h; actives raise or lower the signal
[1] = read-out: Lipase C (LIPC), LIPC (gene 3990); assay: LTEA_HepaRG_LIPC: Life Technologies and Expression Analysis (LTEA) Assay for Lipase C (LIPC) using HepaRG (AID 2283514)
Procedure, shortened: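 Read-out is LIPC transcript level by TaqMan qRT-PCR, normalized to three housekeeping genes, after 48 h chemical treatment of human HepaRG liver cells. Curves span eight concentrations topping at 100 uM; activity in either direction scored relative to 0.5% DMSO.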

[2] = read-out: Lipoprotein lipase (LPL), LPL (gene 4023); assay: LTEA_HepaRG_LPL: Life Technologies and Expression Analysis (LTEA) Assay for Lipoprotein lipase (LPL) using HepaRG (AID 2283515)
Procedure, shortened: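 Read-out is LPL transcript level by qRT-PCR, normalized to three housekeeping genes and fitted bidirectionally against the DMSO control. Human HepaRG cells received chemicals for 48 h at up to 100 uM.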

[3] = read-out: MicroRNA 122 (MIR122), gene 406906; assay: LTEA_HepaRG_MIR122: Life Technologies and Expression Analysis (LTEA) Assay for MicroRNA 122 (MIR122) using HepaRG (AID 2283516); further: the transcript read is the microRNA miR-122
Procedure, shortened: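 HepaRG, 48 h exposure, 8-pt half-log from 100 uM, 0.5% DMSO; TaqMan qRT-PCR; bidirectional fit vs DMSO.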

[4] = read-out: matrix metalloproteinase-10 (MMP10), MMP10 (gene 4319); assay: LTEA_HepaRG_MMP10: Life Technologies and Expression Analysis (LTEA) Assay for matrix metalloproteinase-10 (MMP10) using HepaRG (AID 2283517)
Procedure, shortened: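 Gain or loss of MMP10 mRNA is fitted relative to the 0.5% DMSO vehicle. The human hepatic line HepaRG receives a 48-hour serum-free exposure, in duplicate, with a maximum concentration of 100 uM.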

MYC, MYC (gene 4609) = assay: LTEA_HepaRG_MYC: Life Technologies and Expression Analysis (LTEA) Assay for MYC using HepaRG (AID 2283518)
Procedure, shortened: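 Cells are thawed, plated and cultured 48 h, then treated for 48 h with test chemicals (eight half-log concentrations from 100 uM, 0.5% DMSO vehicle). RNA is isolated and MYC expression quantified by qRT-PCR against three housekeeping genes.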

[5] = read-out: matrix metalloproteinase-3 (MMP3), MMP3 (gene 4314); assay: LTEA_HepaRG_MMP3: Life Technologies and Expression Analysis (LTEA) Assay for matrix metalloproteinase-3 (MMP3) using HepaRG (AID 2283519)
Procedure, shortened: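 HepaRG, human; 48 h dosing, 8 conc. (max 100 uM, half-log), duplicate, 0.5% DMSO. Readout: MMP3 transcript by Fluidigm TaqMan qRT-PCR, ACTB/GAPDH/POLR2A-normalised. Gain or loss fitted vs DMSO.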

[6] = read-out: Paternally Expressed 10 (PEG10), PEG10 (gene 23089); assay: LTEA_HepaRG_PEG10: Life Technologies and Expression Analysis (LTEA) Assay for Paternally Expressed 10 (PEG10) using HepaRG (AID 2283520);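 on AC50: PEG10 transcript by qRT-PCR normalised to ACTB GAPDH and POLR2A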
Procedure, shortened: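 Chemicals tested on HepaRG cells for 48 h, highest concentration 100 uM. PEG10 expression assessed by qRT-PCR relative to DMSO control.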

[7] = read-out: Phosphatase and tensin (PTEN), PTEN (gene 5728); assay: LTEA_HepaRG_PTEN: Life Technologies and Expression Analysis (LTEA) Assay for Phosphatase and tensin (PTEN) using HepaRG (AID 2283523)
Procedure, shortened: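 Read-out is PTEN transcript level by multiplexed TaqMan qRT-PCR after 48 h chemical treatment of human HepaRG cultures in serum-free induction medium. Concentrations spanned 100 uM downward in half-log steps, 0.5% DMSO throughout; activity fitted in both directions against vehicle.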

[8] = read-out: solute carrier (SLC22A1), SLC22A1 (gene 6580); assay: LTEA_HepaRG_SLC22A1: Life Technologies and Expression Analysis (LTEA) Assay for solute carrier (SLC22A1) using HepaRG (AID 2283524);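 on AC50: differentiated human HepaRG liver cells in serum-free induction medium; TaqMan qRT-PCR normalized to ACTB GAPDH and POLR2A housekeeping genes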
Procedure, shortened: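 HepaRG (human liver line), 48 h dosing in serum-free induction medium; 8 conc., half-log down from 100 uM, 0.5% DMSO vehicle, duplicates. Endpoint: SLC22A1 mRNA, qRT-PCR, housekeeping-normalized; gain/loss fit vs DMSO.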

[9] = read-out: Pyruvate Dehydrogenase Kinase 4 (PDK4), PDK4 (gene 5166); assay: LTEA_HepaRG_PDK4: Life Technologies and Expression Analysis (LTEA) Assay for Pyruvate Dehydrogenase Kinase 4 (PDK4) using HepaRG (AID 2283525)
Procedure, shortened: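 In this multiplexed human HepaRG expression assay, cells are treated 48 h with test chemicals across an eight-point range starting at 100 uM. PDK4 mRNA changes, normalized to ACTB/GAPDH/POLR2A, are fitted in both directions relative to vehicle.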

[10] = read-out: NAD(P)H dehydrogenase [quinone] 1 (NQO1), NQO1 (gene 1728); assay: LTEA_HepaRG_NQO1: Life Technologies and Expression Analysis (LTEA) Assay for NAD(P)H dehydrogenase [quinone] 1 (NQO1) using HepaRG (AID 2283526)
Procedure, shortened: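 Human HepaRG hepatic cells received chemicals for 48 h in serum-free induction medium with 0.5% DMSO, up to 100 uM. Expression was assessed by TaqMan qRT-PCR against housekeeping controls and fitted bidirectionally against DMSO.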

[11] = read-out: Nuclear factor erythroid 2-related factor 2 (Homo sapiens) (UniProt Q16236); assay: LTEA_HepaRG_NFE2L2: Life Technologies and Expression Analysis (LTEA) Assay for Nuclear factor erythroid 2-related factor 2 (NFE2L2) Transcription Factor using HepaRG (AID 2283527);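 further: TaqMan qRT-PCR transcript level normalised to ACTB GAPDH and POLR2A housekeeping genes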
Procedure, shortened: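 Transcript level of NFE2L2 is the read-out, measured by microfluidic TaqMan qRT-PCR and normalized to three housekeeping genes. Human HepaRG cultures received test chemical for 48 h at up to 100 uM in half-log steps. Gain or loss of signal is fitted relative to 0.5% DMSO.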

[12] = read-out: succinate dehydrogenase complex iron sulfur subunit B (SDHB), SDHB (gene 6390); assay: LTEA_HepaRG_SDHB: Life Technologies and Expression Analysis (LTEA) Assay for succinate dehydrogenase complex iron sulfur subunit B (SDHB) using HepaRG (AID 2283528)
Procedure, shortened: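 A human HepaRG culture in serum-free induction medium received test chemicals for 48 h over an eight-point range capped at 100 uM. SDHB expression change was quantified by qRT-PCR.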

[13] = read-out: Signal transducer and activator of transcription 3 (Homo sapiens) (UniProt P40763); assay: LTEA_HepaRG_STAT3: Life Technologies and Expression Analysis (LTEA) Assay for Signal transducer and activator of transcription (STAT3) using HepaRG (AID 2283529)
Procedure, shortened: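 Read-out is STAT3 mRNA level by qRT-PCR, normalized to three housekeeping genes, in human HepaRG liver cells treated for 48 h. Concentrations ran from 100 uM downward in half-log steps; curves were fitted for gain or loss relative to 0.5% DMSO.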

[14] = read-out: sulfotransferase 2A1 (SULT2A1), SULT2A1 (gene 6822); assay: LTEA_HepaRG_SULT2A1: Life Technologies and Expression Analysis (LTEA) Assay for sulfotransferase 2A1 (SULT2A1) using HepaRG (AID 2283531)
Procedure, shortened: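 Cells were plated and cultured 48 h, switched to serum-free induction medium, then dosed in duplicate for 48 h (8 concentrations, max 100 uM). RNA was isolated and SULT2A1 expression measured by qRT-PCR; gain or loss of signal fitted relative to DMSO.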

[15] = read-out: Transforming Growth Factor (TGFA), TGFA (gene 7039); assay: LTEA_HepaRG_TGFA: Life Technologies and Expression Analysis (LTEA) Assay for Transforming Growth Factor (TGFA) using HepaRG (AID 2283532)
Procedure, shortened: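 HepaRG (human liver line), 48 h exposure, 8 conc. half-log down from 100 uM, 0.5% DMSO vehicle, duplicates; serum-free induction medium. TGFA mRNA by TaqMan qRT-PCR, ACTB/GAPDH/POLR2A normalization; gain/loss fit vs DMSO.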

[16] = read-out: Transforming Growth Factor (TGFB1), TGFB1 (gene 7040); assay: LTEA_HepaRG_TGFB1: Life Technologies and Expression Analysis (LTEA) Assay for Transforming Growth Factor (TGFB1) Transporter using HepaRG (AID 2283533)
Procedure, shortened: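 Expression change of TGFB1 in human HepaRG cells is measured after a 48 h chemical exposure, up to 100 uM in 0.5% DMSO vehicle. Curves are fitted in both directions relative to the DMSO baseline.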

[17] = read-out: Nuclear factor NF-kappa-B p105 subunit (Homo sapiens) (UniProt P19838); assay: LTEA_HepaRG_NFKB1: Life Technologies and Expression Analysis (LTEA) Assay for Nuclear Factor Kappa B Subunit 1 (NFKB1) using HepaRG (AID 2283521);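 further: differentiated human HepaRG liver cells in serum-free induction medium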
Procedure, shortened: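 Human HepaRG cells receive eight half-log concentrations, highest 100 uM, for 48 h. NFKB1 expression is then quantified by qRT-PCR and analysed for up- or down-regulation relative to 0.5% DMSO vehicle.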

[18] = read-out: Protein phosphatase 2A (PPP2R4), PTPA (gene 5524); assay: LTEA_HepaRG_PPP2R4: Life Technologies and Expression Analysis (LTEA) Assay for Protein phosphatase 2A (PPP2R4) using HepaRG (AID 2283522)
Procedure, shortened: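 Gene-expression endpoint in HepaRG hepatic cells: 48 h treatment across eight half-log concentrations up to 100 uM in 0.5% DMSO. PPP2R4 mRNA by qRT-PCR, normalized to three endogenous control genes.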

[19] = read-out: solute carrier (SLCO1B1), SLCO1B1 (gene 10599); assay: LTEA_HepaRG_SLCO1B1: Life Technologies and Expression Analysis (LTEA) Assay for solute carrier (SLCO1B1) using HepaRG (AID 2283530)
Procedure, shortened: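 Gain or loss of SLCO1B1 mRNA is fitted against the 0.5% DMSO vehicle in human HepaRG liver cells treated 48 h at up to 100 uM in half-log steps. Expression comes from qRT-PCR normalized to endogenous controls.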

Measured: AC50

Nuclear factor erythroid 2-related factor 2 (Homo sapiens), sequence (Q16236 whole entry, looked up): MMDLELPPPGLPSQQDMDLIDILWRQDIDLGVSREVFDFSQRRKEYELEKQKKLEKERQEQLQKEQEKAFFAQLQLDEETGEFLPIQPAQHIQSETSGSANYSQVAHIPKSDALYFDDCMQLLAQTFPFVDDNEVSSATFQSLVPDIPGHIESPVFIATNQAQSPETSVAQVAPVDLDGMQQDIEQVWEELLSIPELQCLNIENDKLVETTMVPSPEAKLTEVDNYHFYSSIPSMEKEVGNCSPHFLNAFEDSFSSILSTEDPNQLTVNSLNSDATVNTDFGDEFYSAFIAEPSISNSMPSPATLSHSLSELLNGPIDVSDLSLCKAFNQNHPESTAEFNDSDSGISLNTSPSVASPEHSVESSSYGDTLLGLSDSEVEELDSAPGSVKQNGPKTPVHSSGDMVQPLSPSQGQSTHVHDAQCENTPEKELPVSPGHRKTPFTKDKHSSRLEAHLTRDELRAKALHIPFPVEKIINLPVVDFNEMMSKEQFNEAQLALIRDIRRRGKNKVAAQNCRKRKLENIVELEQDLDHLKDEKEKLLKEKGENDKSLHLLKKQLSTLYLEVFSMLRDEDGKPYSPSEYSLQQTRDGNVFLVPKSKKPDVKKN
Signal transducer and activator of transcription 3 (Homo sapiens), sequence (P40763 whole entry, looked up): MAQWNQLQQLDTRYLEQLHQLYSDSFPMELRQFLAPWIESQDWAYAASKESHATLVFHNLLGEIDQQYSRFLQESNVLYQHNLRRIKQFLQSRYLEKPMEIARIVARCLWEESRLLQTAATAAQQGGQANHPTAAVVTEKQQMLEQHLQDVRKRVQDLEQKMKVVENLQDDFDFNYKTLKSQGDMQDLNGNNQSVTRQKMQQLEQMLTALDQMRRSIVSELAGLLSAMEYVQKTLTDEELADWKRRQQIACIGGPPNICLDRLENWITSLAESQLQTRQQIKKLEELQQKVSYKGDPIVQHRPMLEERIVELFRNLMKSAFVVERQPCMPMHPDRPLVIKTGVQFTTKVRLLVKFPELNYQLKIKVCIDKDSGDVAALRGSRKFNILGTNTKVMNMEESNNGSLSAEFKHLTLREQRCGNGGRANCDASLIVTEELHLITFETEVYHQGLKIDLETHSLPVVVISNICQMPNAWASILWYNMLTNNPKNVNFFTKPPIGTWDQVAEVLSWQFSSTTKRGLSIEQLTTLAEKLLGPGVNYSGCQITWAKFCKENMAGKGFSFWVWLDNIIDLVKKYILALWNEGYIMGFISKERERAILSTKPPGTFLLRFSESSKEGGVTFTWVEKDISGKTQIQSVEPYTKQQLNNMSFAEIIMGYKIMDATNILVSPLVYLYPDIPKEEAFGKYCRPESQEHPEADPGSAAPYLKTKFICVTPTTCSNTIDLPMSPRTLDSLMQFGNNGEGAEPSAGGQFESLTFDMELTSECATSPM
Nuclear factor NF-kappa-B p105 subunit (Homo sapiens), sequence (P19838 whole entry, looked up): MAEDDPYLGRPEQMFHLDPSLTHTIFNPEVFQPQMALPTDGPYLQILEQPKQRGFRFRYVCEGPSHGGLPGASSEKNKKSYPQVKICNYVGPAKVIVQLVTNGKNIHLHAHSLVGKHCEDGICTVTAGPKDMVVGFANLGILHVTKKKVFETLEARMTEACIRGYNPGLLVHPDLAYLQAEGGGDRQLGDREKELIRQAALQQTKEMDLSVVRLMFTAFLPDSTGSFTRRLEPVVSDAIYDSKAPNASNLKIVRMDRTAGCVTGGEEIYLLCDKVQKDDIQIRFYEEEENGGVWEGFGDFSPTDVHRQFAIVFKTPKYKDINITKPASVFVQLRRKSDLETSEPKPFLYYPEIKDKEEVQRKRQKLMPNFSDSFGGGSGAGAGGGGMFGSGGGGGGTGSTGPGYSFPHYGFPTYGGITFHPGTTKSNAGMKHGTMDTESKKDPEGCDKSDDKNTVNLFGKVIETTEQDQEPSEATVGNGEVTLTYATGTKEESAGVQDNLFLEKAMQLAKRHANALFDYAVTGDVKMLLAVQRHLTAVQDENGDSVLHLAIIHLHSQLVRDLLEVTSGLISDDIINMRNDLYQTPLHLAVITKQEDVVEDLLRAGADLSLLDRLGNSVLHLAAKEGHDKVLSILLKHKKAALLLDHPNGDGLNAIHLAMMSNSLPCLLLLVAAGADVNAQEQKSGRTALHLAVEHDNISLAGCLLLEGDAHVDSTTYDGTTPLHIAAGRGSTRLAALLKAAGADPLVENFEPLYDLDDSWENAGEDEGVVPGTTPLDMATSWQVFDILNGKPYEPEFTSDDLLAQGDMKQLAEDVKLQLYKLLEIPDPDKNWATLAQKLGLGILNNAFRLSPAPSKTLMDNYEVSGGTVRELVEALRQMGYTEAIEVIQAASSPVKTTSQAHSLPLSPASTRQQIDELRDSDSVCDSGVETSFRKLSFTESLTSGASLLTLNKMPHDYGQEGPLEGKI

[As]#[In]
not listed: [17] | [18] | [19]
inactive: all other assays above

CN(C)c1ccc(C(=O)c2ccc(N(C)C)cc2)cc1
active: [1] 33 µM | [6] 22.3 µM | [8] 50 µM | [9] 25.8 µM
not listed: [17] | [18] | [19]
inactive: all other assays above

CCCCCCCCOC(=O)c1ccc(C(=O)OCCCCCCCC)c(C(=O)OCCCCCCCC)c1
not listed: MYC, MYC (gene 4609) | [19]
inactive: all other assays above

OCCOCCO
not listed: [17] | [18] | [19]
inactive: all other assays above

O=C(O)C1C2CCC(O2)C1C(=O)O (stereo unspecified)
active: [1] 82.6 µM | [3] 74.4 µM | [5] 27.7 µM | [6] 85.7 µM | [8] 70.7 µM | [19] 69 µM | [14] 76 µM | [16] 35.1 µM
not listed: [4] | [17]
inactive: all other assays above

C=CCc1ccc2c(c1)OCO2
not listed: [17] | [18] | [19]
inactive: all other assays above

CC(C)COC(=O)c1ccccc1C(=O)OCC(C)C
not listed: [17] | [18] | [19]
inactive: all other assays above
